This passage reports AC50 and outcome results from PubChem BioAssay (EPA / NIEHS).

Where “and” joins values, the source holds several entries; their conditions need not be identical. Equal entries are not always repeated. More than one record can exist for a structure, and the calls need not agree. Calls of active or inactive are those of the source. How the source made its calls: active means hit-call score of the fitted dose curve at least 0.9, where 1 is the maximum; inactive means score below 0.9.

What all share (details): mRNA level, 48 h; actives raise or lower the signal
Read-out in test [1]: CYP2C8 (gene 1558)
As to the kind of experiment: LTEA_HepaRG_CYP2C8: Life Technologies and Expression Analysis (LTEA) Assay for CYP2C8 using HepaRG (AID 2283483). The method, boiled down:
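CYP2C8 expression measured by TaqMan qRT-PCR and normalized to three housekeeping genes. HepaRG cultures were treated for 48 h with an eight-point half-log series topping at 100 uM, vehicle 0.5% DMSO, duplicates; fitted both directions against DMSO.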

Read-out in test [2]: CYP2C9 (gene 1559)
Briefly: LTEA_HepaRG_CYP2C9: Life Technologies and Expression Analysis (LTEA) Assay for CYP2C9 using HepaRG (AID 2283484). The method in brief: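 CYP2C9 transcript level, quantified by TaqMan qRT-PCR against three housekeeping genes, was fitted bidirectionally relative to 0.5% DMSO. HepaRG cultures were treated 48 h, in duplicate, at eight half-log concentrations topping at 100 uM.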

Read-out in test [3]: CYP2E1 (gene 1571)
Briefly: LTEA_HepaRG_CYP2E1: Life Technologies and Expression Analysis (LTEA) Assay for CYP2E1 using HepaRG (AID 2283485). The method, boiled down: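 Readout is qRT-PCR of CYP2E1 mRNA, normalized to three housekeeping genes and fitted bidirectionally against 0.5% DMSO. HepaRG cells were dosed 48 h at eight concentrations, highest 100 uM with half-log dilutions.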

Read-out in test [4]: CYP4A11 (gene 1579)
Briefly: LTEA_HepaRG_CYP4A11: Life Technologies and Expression Analysis (LTEA) Assay for CYP4A11 using HepaRG (AID 2283486). The method, boiled down:
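CYP4A11 transcript levels were quantified by TaqMan qRT-PCR after HepaRG human liver cells were treated for 48 hours with test chemicals (top 100 uM, half-log dilutions, 0.5% DMSO). Gain or loss of signal was fitted relative to DMSO.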

Read-out in test [5]: Cytochrome P450 3A4 (Homo sapiens) (UniProt P08684)
Briefly: LTEA_HepaRG_CYP3A4: Life Technologies and Expression Analysis (LTEA) Assay for CYP3A4 using HepaRG (AID 2283487). The method in brief:
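In a human hepatic line (HepaRG), duplicate wells were treated 48 h with up to 100 uM chemical in half-log dilutions. Endpoint: CYP3A4 mRNA induction or loss relative to 0.5% DMSO vehicle, by qRT-PCR.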

Read-out in test [6]: DNA damage-inducible transcript 3 (DDIT3), DDIT3 (gene 1649)
As to the kind of experiment: LTEA_HepaRG_DDIT3: Life Technologies and Expression Analysis (LTEA) Assay for DNA damage-inducible transcript 3 (DDIT3) using HepaRG (AID 2283488). The method, boiled down:
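Cells are human HepaRG liver cells treated for 48 h with eight half-log concentrations up to 100 uM in 0.5% DMSO. Transcript levels come from qRT-PCR normalized to three housekeeping genes, with activity fitted in both directions relative to vehicle.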

Read-out in test [7]: Pro-epidermal growth factor (Homo sapiens) (UniProt P01133)
Briefly: LTEA_HepaRG_EGF: Life Technologies and Expression Analysis (LTEA) Assay for Epidermal growth factor (EGF) using HepaRG (AID 2283489). The method, boiled down: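 qRT-PCR readout of EGF transcript after 48 h chemical exposure of HepaRG cells; eight concentrations from 100 uM down in half-log steps, duplicate wells, 0.5% DMSO vehicle. Bidirectional curve fitting against DMSO baseline.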

Read-out in test [8]: Early growth response protein 1 (EGR1) transcription factor, EGR1 (gene 1958)
Briefly: LTEA_HepaRG_EGR1: Life Technologies and Expression Analysis (LTEA) Assay for Early growth response protein 1 (EGR1) transcription factor using HepaRG (AID 2283490). The method, boiled down: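 EGR1 transcript levels quantified by qRT-PCR (Fluidigm arrays) against three housekeeping genes after 48 h chemical exposure of HepaRG cells. Eight-point half-log series topping at 100 uM, 0.5% DMSO vehicle, analyzed for gain or loss.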

Read-out in test [9]: Ezrin (EZR), EZR (gene 7430)
As to the kind of experiment: LTEA_HepaRG_EZR: Life Technologies and Expression Analysis (LTEA) Assay for Ezrin (EZR) using HepaRG (AID 2283491). The method, boiled down:
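Gain or loss of EZR mRNA is scored relative to 0.5% DMSO in human HepaRG cultures treated 48 h with test chemicals in duplicate, eight half-log concentrations from 100 uM.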

Read-out in test [10]: Cytochrome P450 3A7 (Homo sapiens) (UniProt P24462)
As to the kind of experiment: LTEA_HepaRG_CYP3A7: Life Technologies and Expression Analysis (LTEA) Assay for CYP3A7 using HepaRG (AID 2283492). The method, boiled down:
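CYP3A7 transcript levels were read by TaqMan qRT-PCR on Fluidigm arrays after 48 h chemical exposure of human HepaRG cells, with housekeeping-gene normalisation. Eight half-log concentrations up to 100 uM in 0.5% DMSO were tested in duplicate.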

Read-out in test [11]: Fatty Acid-Binding Protein 1 (FABP1), FABP1 (gene 2168)
As to the kind of experiment: LTEA_HepaRG_FABP1: Life Technologies and Expression Analysis (LTEA) Assay for Fatty Acid-Binding Protein 1 (FABP1) using HepaRG (AID 2283494). The method, boiled down: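 FABP1 expression by TaqMan qRT-PCR, normalised to three housekeeping genes, in HepaRG cells after 48 h chemical treatment. Eight-point half-log series topping at 100 uM in 0.5% DMSO, duplicates; gain or loss fitted relative to vehicle.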

Read-out in test [12]: Cytochrome P450 4A22 (Homo sapiens) (UniProt Q5TCH4)
As to the kind of experiment: LTEA_HepaRG_CYP4A22: Life Technologies and Expression Analysis (LTEA) Assay for Cytochrome P450 4A22 (CYP4A22) using HepaRG (AID 2283495). The method, boiled down:
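HepaRG, 48 h post-plating -> serum-free induction medium; dosed 48 h, duplicate, 8 conc. (100 uM top, half-log), 0.5% DMSO. Readout: CYP4A22 mRNA by qRT-PCR, ACTB/GAPDH/POLR2A normalization; gain/loss fit relative to DMSO.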

Read-out in test [13]: Cytochrome P450 7A1 (Homo sapiens) (UniProt P22680)
As to the kind of experiment: LTEA_HepaRG_CYP7A1: Life Technologies and Expression Analysis (LTEA) Assay for Cytochrome P450 7A1 (CYP7A1) using HepaRG (AID 2283496). The method, boiled down: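 HepaRG, 48 h exposure, 8-pt half-log series from 100 uM, 0.5% DMSO vehicle, duplicates. Readout: TaqMan qRT-PCR mRNA vs three housekeeping genes; bidirectional curve fit against DMSO baseline.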

Read-out in test [14]: Glutathione S-Transferase (GSTA2), GSTA2 (gene 2939)
As to the kind of experiment: LTEA_HepaRG_GSTA2: Life Technologies and Expression Analysis (LTEA) Assay for Glutathione S-Transferase (GSTA2) using HepaRG (AID 2283497). The method in brief: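 GSTA2 transcript levels came from Fluidigm TaqMan qRT-PCR normalized to three housekeeping genes, fitted in both directions against DMSO. HepaRG cultures received chemicals for 48 h in serum-free induction medium (0.5% DMSO), 8 half-log concentrations up to 100 uM, duplicate.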

Read-out in test [15]: Glutamate-cysteine ligase catalytic (GCLC), GCLC (gene 2729)
Briefly: LTEA_HepaRG_GCLC: Life Technologies and Expression Analysis (LTEA) Assay for Glutamate-cysteine ligase catalytic (GCLC) using HepaRG (AID 2283498). The method in brief:
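Expression by TaqMan qRT-PCR, normalized to three housekeeping genes (ACTB, GAPDH, POLR2A), with up- or down-regulation fitted against DMSO. HepaRG cells dosed in duplicate for 48 h with 8 half-log concentrations up to 100 uM, vehicle 0.5% DMSO.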

Read-out in test [16]: Heat shock 70 kDa protein 1 (HSPA1A), gene 3303
Briefly: LTEA_HepaRG_HSPA1A: Life Technologies and Expression Analysis (LTEA) Assay for Heat shock 70 kDa protein 1 (HSPA1A) using HepaRG (AID 2283502). The method, boiled down:
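Cells were plated and cultured for 48 h, then switched to serum-free induction medium. Chemicals were added at eight half-log concentrations up to 100 uM for 48 h. RNA was then isolated and HSPA1A measured by qRT-PCR with bidirectional curve fitting against DMSO.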

Read-out in test [17]: CYP3A5 (gene 1577)
As to the kind of experiment: LTEA_HepaRG_CYP3A5: Life Technologies and Expression Analysis (LTEA) Assay for CYP3A5 using HepaRG (AID 2283493). The method in brief: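 Human HepaRG hepatic cells receive 48 h chemical treatment at eight concentrations (half-log steps from 100 uM) in 0.5% DMSO. Expression of CYP3A5 is quantified by Fluidigm qRT-PCR and normalized to three reference genes.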

Read-out in test [18]: growth arrest and DNA damage 45 (GADD45G), GADD45G (gene 10912)
As to the kind of experiment: LTEA_HepaRG_GADD45G: Life Technologies and Expression Analysis (LTEA) Assay for growth arrest and DNA damage 45 (GADD45G) using HepaRG (AID 2283499). The method in brief: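 HepaRG, 48 h exposure, top 100 uM, half-log 8-point series, 0.5% DMSO vehicle, duplicates. Readout: GADD45G transcript by qRT-PCR (Fluidigm array), housekeeping-normalised (ACTB/GAPDH/POLR2A). Bidirectional curve fit vs DMSO baseline.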

Chain of Cytochrome P450 3A4 (Homo sapiens) (P08684 whole entry, looked up): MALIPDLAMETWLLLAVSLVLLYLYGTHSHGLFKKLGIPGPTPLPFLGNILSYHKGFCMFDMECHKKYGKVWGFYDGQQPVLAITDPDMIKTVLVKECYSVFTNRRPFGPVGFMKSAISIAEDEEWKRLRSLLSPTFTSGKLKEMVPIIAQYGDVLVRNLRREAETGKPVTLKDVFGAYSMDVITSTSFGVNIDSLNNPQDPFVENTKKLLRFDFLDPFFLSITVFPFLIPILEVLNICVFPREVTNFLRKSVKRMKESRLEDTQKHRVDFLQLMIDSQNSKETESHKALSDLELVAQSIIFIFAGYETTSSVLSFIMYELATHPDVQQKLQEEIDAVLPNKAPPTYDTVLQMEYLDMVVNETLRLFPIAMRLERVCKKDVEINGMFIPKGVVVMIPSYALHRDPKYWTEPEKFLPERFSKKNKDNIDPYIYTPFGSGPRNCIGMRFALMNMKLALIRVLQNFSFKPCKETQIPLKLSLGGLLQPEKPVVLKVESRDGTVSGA
Chain of Cytochrome P450 3A7 (Homo sapiens) (P24462 whole entry, looked up): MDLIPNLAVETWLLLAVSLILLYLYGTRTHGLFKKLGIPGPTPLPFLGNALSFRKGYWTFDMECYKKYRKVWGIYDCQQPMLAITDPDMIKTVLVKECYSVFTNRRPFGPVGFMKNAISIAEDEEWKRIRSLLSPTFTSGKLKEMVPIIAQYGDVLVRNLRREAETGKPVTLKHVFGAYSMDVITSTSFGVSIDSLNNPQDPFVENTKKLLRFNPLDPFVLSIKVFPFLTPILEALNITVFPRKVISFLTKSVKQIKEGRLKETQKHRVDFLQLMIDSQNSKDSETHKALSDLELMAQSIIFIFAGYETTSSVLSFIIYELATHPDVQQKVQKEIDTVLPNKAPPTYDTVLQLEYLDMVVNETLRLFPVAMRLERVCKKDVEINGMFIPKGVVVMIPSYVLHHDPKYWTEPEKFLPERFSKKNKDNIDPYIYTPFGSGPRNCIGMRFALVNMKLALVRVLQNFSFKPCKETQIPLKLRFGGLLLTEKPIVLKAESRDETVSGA

Turning to `CC1(c2ccc(Oc3ccccc3)cc2)OC(=O)N(Nc2ccccc2)C1=O` (configuration not stated), the AC50 (commonly the concentration giving half of the maximal activity seen) in test [1] is 15.9 µM (active); in test [2], 17.4 µM (active); in test [3], 5.56 µM (active); in test [4], 8.16 µM (active); in [5], 26.2 µM (active); in test [6] it was 8.41 µM (active). The AC50 was 82.1 µM (active) in test [8]; 4.5 µM (active) in [9]; 24.8 µM (active) in [10]; 18.7 µM (active) in test [11]; 9.55 µM (active) in [12]; 12.3 µM (active) in test [13]. Moreover, the half-maximal activity concentration (AC50) was 24.5 µM (active) in [14] and 80.5 µM (active) in test [16]. In addition, the result in test [7] and in [15] was inactive.
On to `CCN(CC)C(=O)SCc1ccc(Cl)cc1`, for which the outcome in [1], in [2], in [4], in test [6], in [7] and in test [8] was inactive. For the same molecule, the call in test [9], in test [10], in [17], in [12], in [13] and in test [14] was inactive. Moreover, the molecule was classed as inactive in test [15] and in test [16]. In addition, the concentration at half-maximal activity (AC50) is 27.3 µM (active) in test [3], 9.92 µM (active) in test [5] and 15.4 µM (active) in [11].
As to `ClC1C(Cl)C(Cl)C(Cl)C(Cl)C1Cl` (configuration not stated), the AC50 is 0.418 µM (active) in test [1]; 1.93 µM (active) in test [2]; 22.3 µM (active) and 5.02 µM (active) in [3]; 12.6 µM (active) in test [4]; 1.92 µM (active) in test [7]; 6.88 µM (active) in test [11]. For the same molecule, the AC50 in test [12] was 9.67 µM (active) and 8.27 µM (active); in [13], 3.88 µM (active). The call in [1], in test [2], in [4], in test [6], in test [7] and in test [8] was inactive. Besides, the outcome in [9], in [10], in [11], in test [13], in [14] and in test [15] was inactive. The molecule was classed as inactive in test [16].
As to `O=C(O)C(F)(F)C(F)(F)C(F)(F)C(F)(F)C(F)(F)C(F)(F)C(F)(F)F`, the concentration at half-maximal activity (AC50) in [1] was 12.8 µM (active); in [4] it was 12.8 µM (active) and 6.48 µM (active); in test [8], 12.1 µM (active); in [10] it was 22.1 µM (active) and 9.92 µM (active); in test [11], 11 µM (active) and 8 µM (active); in [12], 6.42 µM (active) and 5.96 µM (active). For the same molecule, in [16], the AC50 was 50 µM (active). The molecule was called inactive in test [1], in test [2], in test [3], in test [5], in [6] and in test [7]. The call in test [8], in test [9], in test [13], in [14], in [15] and in [18] was inactive. For the same molecule, the call in [16] was inactive.
In the case of `O=[N+]([O-])/N=C1\NCCN1Cc1ccc(Cl)nc1`, the AC50 in [1] is 74.1 µM (active); in [2], 38.1 µM (active); in [3], 34.8 µM (active); in test [7], 30.2 µM (active); in test [11], 36 µM (active); in [13] it was 34.1 µM (active). Besides, the concentration at half-maximal activity (AC50) in test [14] is 39.9 µM (active); in test [15] it was 24.6 µM (active); in test [16], 25 µM (active). In addition, the result in test [4], in test [5], in test [6], in [8], in test [9] and in test [10] was inactive. Further, the molecule was called inactive in [17], in test [12] and in [18].
